Like-named read-outs stand apart in the source and are kept apart here. The whole screen tested about 13,000 compounds, of which about 3,200 (25%) showed an effect of 50% or more. This is one part of the list.

The source of these data is publication PMC4552634, “A New Set of Chemical Starting Points with Plasmodium falciparum Transmission-Blocking Potential for Antimalarial Drug Discovery” (PLoS ONE, 2015).

The assay relates to P. falciparum stage V gametocytes. On the set-up: BacTiter-Glo ATP luminescence viability of purified stage V gametocytes in 384-well plates, per cent inhibition versus DMSO. As to conditions: 48 h, 5 µM, inhibitor.

One may read the % Inhibition as the drop in the measured response relative to a control, in per cent. As for `COc1ccc(-c2cc3nc4c(c(NCCCn5ccnc5)n3n2)CCCC4)cc1` [TCMDC-124389], the “% Inhibition” value is on record as -21.29%.

As for `O=C(NCC1CCN(Cc2ccsc2)C1)c1cc(-c2cccc(C(F)(F)F)c2)cs1.O=C(O)C(F)(F)F` (stereo not drawn) [TCMDC-134478], the “% Inhibition” value was -49.55%.

As to `CC1CCCCC1N(C)C1CCN(CCCNC(=O)C=Cc2ccccc2Cl)CC1` (stereo not drawn) [TCMDC-124442], the “% Inhibition” value is 1.29%.

As to `CS(=O)(=O)c1ccccc1CNC(=O)c1ccc(-c2ccc(-c3nc4cc(C(F)(F)F)ccc4[nH]3)s2)cc1` [TCMDC-132507], the “% Inhibition” value is 9.09%.

For `O=C(Nc1ccc(CCNCc2ccccc2)cc1)Nc1ccc(OC(F)(F)F)cc1` [TCMDC-141914], the “% Inhibition” value amounted to -0.1841%.

Consider `CN(Cc1cnc2nc(N)nc(N)c2n1)c1ccc(C(=O)N[C@@H](CCC(=O)O)C(=O)O)cc1` [TCMDC-125858], for which the “% Inhibition” value came to -8.966%.

Regarding `CCOc1cc(C2C(C(=O)OC(C)C)=C(C)NC3=C2C(=O)CC(c2ccc(Cl)cc2)C3)ccc1OC(C)=O` (stereo not drawn) [TCMDC-125628], the “% Inhibition” value turned out to be -56.66%.

Turning to `O=c1ccc2ccc(O)c(O)c2o1` [TCMDC-125839], the “% Inhibition” value was -8.739%.

On to `CN(C)Cc1ccc(CNC2CCN(Cc3ccccc3Cl)CC2)cc1` [TCMDC-141671], for which the “% Inhibition” value is given as -2.208%.

`O=C(Nc1cccc(C(F)(F)F)c1)c1cccc(S(=O)(=O)NCC2CCCN(CC3CCCCC3)C2)c1` (stereo not drawn) [TCMDC-132770]: the “% Inhibition” value was 87.2%.

With `C=CCOc1ccc(C(=O)Nc2nonc2-c2ccc(OC)c(OC)c2)cc1` [TCMDC-125178], the “% Inhibition” value is 71.05%.

`O=C(NC1CCC(CCN2Cc3cccc(C(F)(F)F)c3C2)CC1)c1cccc(-c2cccnc2)c1` (stereo not drawn) [TCMDC-139602]: the “% Inhibition” value stood at -51.73%.

In the case of `C[C@H](NC(=O)[C@H](Cc1ccccc1)NC(=O)OC(C)(C)C)C(=O)N[C@@H](CC1CCCCC1)C(O)CN` (stereo partly drawn) [TCMDC-137178], the “% Inhibition” value is listed as -9.62%.

`C=C1C(C(=O)OCC)=CN(CC)c2cc(O[C@H]3CCN(C(=O)OC(C)(C)C)C3)ccc21` [TCMDC-135646]: the “% Inhibition” value was 47.67%.

For `CC(O)C(=O)O.CCOc1ccc2nc3cc(N)ccc3c(N)c2c1` [TCMDC-123983], the “% Inhibition” value was determined as 24.81%.

Consider `CN(C)Cc1cccc2[nH]c(-c3csc(Cc4cc(Cl)ccc4OCc4ccccc4)n3)nc12` [TCMDC-132174], for which the “% Inhibition” value was determined as 97.26%.

On to `COc1cc(Cc2cnc(N)nc2N)cc(OCCCCCC(N)=O)c1OC` [TCMDC-137361], for which the “% Inhibition” value is on record as 38.24%.

In the case of `CCc1c(CCNCCCCCCNCCc2ccc([N+](=O)[O-])cc2)ccc(O)c1O` [TCMDC-132067], the “% Inhibition” value turned out to be 69.46%.

Consider `CC1(CCCCN2CC=C(c3c[nH]c4ccccc34)CC2)C(=O)Nc2ccccc21` (stereo not drawn) [TCMDC-140717], for which the “% Inhibition” value was determined as -30.41%.

`CCOC(=O)c1ccc(NC(=O)c2ccccc2C(=O)O)cc1` [TCMDC-125804]: the “% Inhibition” value was 12.67%.

For `CS(=O)(=O)CCCNCc1ccc(-c2cc3c(Nc4ccc(OCc5ccccc5)cc4)ncnc3cn2)o1` [TCMDC-138081], the “% Inhibition” value is 11.38%.

Consider `Cc1cc(N[C@@H](Cc2ccccc2)C(=O)NCc2cccc(F)c2)nc(NCCc2cccs2)n1` [TCMDC-134812], for which the “% Inhibition” value was found to be 147.6%.

With `Nc1nc(N)c2c(ccc3nn(S(=O)(=O)N4CCCC4)cc32)n1` [TCMDC-137854], the “% Inhibition” value was 1.328%.

As for `CC(CCCCOCCc1ccccc1)NCC(O)c1cc(Cl)c(N)c(Cl)c1` (stereo not drawn) [TCMDC-132072], the “% Inhibition” value is listed as 16.2%.

`O=C(Nc1ccc(Cl)cc1C(=O)Nc1ccncc1)c1ccc(Cl)cc1Cl` [TCMDC-125853]: the “% Inhibition” value came out at 59.79%.

Regarding `COc1ccc(CCNCCCCCCNCCc2ccc(Cl)cc2)c(Cl)c1OC` [TCMDC-131272], the “% Inhibition” value is 114.1%.

As for `O=C(Nc1ccc(Cl)c(Cl)c1)N1CCc2ccc(OCCCN3CCCCC3)cc2CC1` [TCMDC-141755], the “% Inhibition” value is 13.17%.

With `CCCCCCN1CCCN(Cc2ccc(C(=O)Nc3ccc(CC)cc3)cc2)CC1` [TCMDC-136450], the “% Inhibition” value worked out at 13.19%.

Take `Cc1cccc2nc(-c3ccc(-c4ccc(NC(=O)NC5CC5c5ccccc5)cc4)cc3)[nH]c12` (stereo not drawn) [TCMDC-133255]: the “% Inhibition” value is on record as -29.85%.

Consider `CCNC(=O)c1ccc(-n2nc(C)cc2-c2ccccc2)cc1` [TCMDC-124440], for which the “% Inhibition” value was found to be -33.35%.

As for `Cc1cc(=O)[nH]c(-n2nc(C)cc2NC(=O)C2(c3ccc(Cl)cc3)CCCC2)n1` [TCMDC-124943], the “% Inhibition” value is on record as 43.65%.

On to `Cn1nc(-c2ccc(NC(=O)Nc3cc(C(F)(F)F)ccc3F)cc2)c2cnc(NCCc3cnc[nH]3)nc21` [TCMDC-141621], for which the “% Inhibition” value is 12.4%.

As to `CC(C)c1ccc(OCC(O)CN(C)C(C)C(O)c2ccccc2)c(Br)c1` (stereo not drawn) [TCMDC-141995], the “% Inhibition” value is on record as 3.955%.

Consider `CC(C)Nc1cc(C(=O)N[C@@H](Cc2ccccc2)[C@H](O)CNC2CCCCC2)cc(N2CCCCS2(=O)=O)c1` [TCMDC-135203], for which the “% Inhibition” value was 21.45%.

`Fc1ccc2[nH]c(-c3ccc(-c4ccc(CNCc5cnn(-c6ccccc6)n5)cc4)cc3)nc2c1.O=C(O)C(F)(F)F` [TCMDC-132969]: the “% Inhibition” value is 45.68%.

Take `Cc1cc(N[C@@H](CC(C)C)C(=O)NCCOc2ccccc2)nc(NCCc2ccccc2)n1` [TCMDC-134871]: the “% Inhibition” value was found to be 94.75%.

`CCOC(=O)c1cncc(/C=C/c2cc(C)cnc2N)c1` [TCMDC-134321]: the “% Inhibition” value is reported as 18.35%.

`O=C(c1ccc(-c2ccc(-c3nc4cc(C(F)(F)F)ccc4[nH]3)s2)cc1)N1CCN(CCc2ccccc2)CC1` [TCMDC-132482]: the “% Inhibition” value amounted to 3.451%.

`O=C(Nc1ccc(Cl)c(C(F)(F)F)c1)c1ccc(Cl)c([N+](=O)[O-])c1` [TCMDC-125647]: the “% Inhibition” value was -24.24%.

Take `CC(C)(C)c1ccc2nc(-c3ccc(/C=C/C(=O)NC4CCN(Cc5ccccc5)CC4)cc3)[nH]c2c1` [TCMDC-140456]: the “% Inhibition” value came to 48.62%.

`CN(C)CCOc1cc(NC(=O)/C=C/c2cccc3ccccc23)ccc1I` [TCMDC-139119]: the “% Inhibition” value is reported as 42.15%.

Turning to `O=C(/C=C/c1ccc(Cl)c(Cl)c1)NCCCCN1CCCN(C(=O)Nc2ccc(Cl)c(Cl)c2)CC1` [TCMDC-135932], the “% Inhibition” value is listed as 87.86%.

With `Cc1ccc(Oc2cnn(C)c(=O)c2Nc2cccc(C(=O)NCCc3ccccn3)c2)c(C)c1` [TCMDC-124786], the “% Inhibition” value is given as 34.52%.

For the compound `Cc1[nH]c(C)c(-c2ccc(OCCCCSc3ccncc3)cc2)c(=O)c1Br` [TCMDC-135256], the “% Inhibition” value is 73.89%.

Turning to `Cc1cccc2[nH]cc(C3CCN(CCC4CCN(C(=O)/C=C/c5ccc(Cl)c(Cl)c5)CC4)CC3)c12` [TCMDC-140124], the “% Inhibition” value is recorded as -19.67%.

On to `Cc1[nH]c(C)c(-c2ccc(OCc3ccccc3C(F)(F)F)nc2)c(=O)c1Br` [TCMDC-135796], for which the “% Inhibition” value was determined as 65.1%.

Regarding `COc1ccc(Cc2nc3c(n2C(C)=O)SC(c2ccc(Cl)c(Cl)c2)=NN3C(C)=O)cc1` [TCMDC-125189], the “% Inhibition” value is listed as 18.21%.

Take `Cc1ccc(Nc2c3ccccc3nc3ccc(C)cc23)cc1` [TCMDC-124153]: the “% Inhibition” value was -51.64%.

`CCc1ccc(S(=O)(=O)Nc2ccc(CCN3CCC(N4CCCCC4)CC3)cc2)cc1` [TCMDC-134089]: the “% Inhibition” value turned out to be 86.75%.

`O=C(O)C(F)(F)F.O=C(O)CCc1ccc(-c2c[nH]c3ncc(-c4ccc5ncccc5c4)cc23)cc1` [TCMDC-136336]: the “% Inhibition” value was 14.57%.

Turning to `CCc1cn2c3c(cc(C(=O)N[C@@H](Cc4cccc(F)c4)[C@H](O)CNC4CCCCC4)cc13)N(C)S(=O)(=O)CC2` [TCMDC-135659], the “% Inhibition” value amounted to 47.1%.

For the compound `O=C(/C=C/c1ccc(Cl)c(Cl)c1)NCCCCCN1CCC(c2[nH]nc(-c3ccccc3)c2Br)CC1` [TCMDC-139448], the “% Inhibition” value came out at -19.71%.

In the case of `COc1ccc2nccc([C@@H](O)CN3CCC(NC(=O)c4ccc(Cl)c(Cl)c4)CC3)c2c1` [TCMDC-141036], the “% Inhibition” value is -20.77%.

Consider `NC(N)=NC(=O)Nc1ccc(Cl)c([N+](=O)[O-])c1` [TCMDC-137567], for which the “% Inhibition” value was found to be -21.87%.

Take `CN(C)c1ccc(-c2ccc(C(=O)NC3CCN(Cc4ccc5c(c4)OCCO5)CC3)s2)cc1` [TCMDC-134339]: the “% Inhibition” value was -48.84%.

For the compound `O=C(Nc1ccc(Cl)cc1)c1cccc(CN2CCCN(Cc3cccc(O)c3)CC2)c1` [TCMDC-135963], the “% Inhibition” value was determined as -7.455%.

On to `O=S(=O)(NCCN1CCCC1)c1cccc(-c2ccc(CNC3Cc4ccccc4C3)cc2)c1` [TCMDC-132241], for which the “% Inhibition” value turned out to be 96.68%.

For the compound `CCCCCCCC/C=C\CCCCCCCC(=O)NCc1ccc(O)c(OC)c1` [TCMDC-124289], the “% Inhibition” value is recorded as 45.72%.

Take `CC(C)[C@H](NC(=O)c1c(CN2CCC(N3CCCCC3)CC2)c(-c2ccccc2)nc2cc(O)ccc12)c1ccccc1` [TCMDC-140676]: the “% Inhibition” value was 20.63%.

Regarding `Cc1ccc2c(N/N=C/c3cccc([N+](=O)[O-])c3)cc(C)nc2c1` [TCMDC-142072], the “% Inhibition” value is recorded as 87.02%.

On to `O=C(NCCCCN1CCC(c2ccc(-c3ccco3)cc2)CC1)c1ccc(NC(=O)c2ccc(Cl)cc2)cc1` [TCMDC-138321], for which the “% Inhibition” value worked out at 113.6%.

Take `O=C(Nc1ccc(F)cc1)N1CCCN(c2ccnc3cc(Cl)ccc23)CC1` [TCMDC-133584]: the “% Inhibition” value amounted to -23.79%.

On to `COc1ccc2ncc(F)c(CCN3CC(O)C(CNCc4nc5c(cc4Cl)OCC(=O)N5)C3)c2n1` (stereo not drawn) [TCMDC-136079], for which the “% Inhibition” value (% Inhibition) was 2.766%.

As to `Oc1cc(Nc2ccnc3ccc(I)cc23)c(F)cc1Cl` [TCMDC-138500], the “% Inhibition” value was -12.42%.

`CCCCCN1C(=O)C(c2ccccc2)(c2ccccc2)N=C1N` [TCMDC-136877]: the “% Inhibition” value is reported as -32.2%.

Take `CN1CCCN(Cc2cccc(-c3ccc(NC(=O)c4cccc(C#N)c4)cc3)c2)CC1` [TCMDC-132673]: the “% Inhibition” value came out at 15.02%.

Take `O=[N+]([O-])c1ccc(C2=NN(S(=O)(=O)c3c(Cl)cc(Cl)cc3Cl)CCCC2)cc1` [TCMDC-135423]: the “% Inhibition” value is listed as -33.18%.

As to `CCOc1cc(C(=O)Nc2ccc3nc(N4CCCCC4)cc(C)c3c2)cc(OCC)c1OCC` [TCMDC-125449], the “% Inhibition” value amounted to -1.386%.

`CC(C)N1CCCN(C(=O)C2CCN(c3ccc(C(=O)N4CCCC4)cn3)CC2)CC1` [TCMDC-135636]: the “% Inhibition” value is 39.57%.

Regarding `CN1CCC(Oc2cc(CN3CC[C@H](NC(=O)c4ccc(Cl)c(Cl)c4)C3)ccc2I)C1` (stereo partly drawn) [TCMDC-140266], the “% Inhibition” value is reported as 15.84%.

Take `O=C(/C=C/c1ccc(Cl)c(Cl)c1)NCCCCCN1CCC(NC(=O)Nc2ccc(OC(F)F)cc2)CC1` [TCMDC-135722]: the “% Inhibition” value is -13.06%.

Take `O=C(Nc1cccc(CN2CCCN(Cc3ccc(O)cc3)CC2)c1)c1cccc(C(F)(F)F)c1` [TCMDC-141836]: the “% Inhibition” value is listed as -28.76%.
